This is a sample that favours compounds with a hit; in the whole collection about 4.2% have one here.
DAX1 inh: DAX1 (NR0B1) inhibitors on StAR promoter, primary screen, cell-based, luminescence, SF-1 (NR5A1), full-length DAX-1; inhibition, % at 6.8 µM; AID 652010, 2013; HEK293T StAR-luciferase reporter, SF-1/DAX-1 repression relief; actives 1.1% (n = 370,000);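 active = inhibition above the mean over all tested compounds plus 3 SD, cut at about 3.6% in these data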;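 also: 0% = DAX-1 cells with DMSO and 100% = cells lacking DAX-1 with DMSO; higher inhibition means more luminescence from relief of DAX-1 repression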
ssDAF12 agonist: S. stercoralis DAF-12 nuclear receptor activators, primary screen, cell-based, luminescence, HEK293, GRIP1 co-expression, lit1-tk-luc. Nuclear hormone receptor DAF-12 (Strongyloides stercoralis). HEK293 ssDAF-12/GRIP1 lit1-tk-luc reporter; % of 3 µM dafachronic acid response. activation, % at 6.8 µM. actives 1% (n = 370,000). AID 652126, 2013;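 active = activation above the mean over all tested compounds plus 3 SD, cut at about 0.9% in these data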;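 also: 0% = DMSO-only wells and 100% = 3 µM delta7-dafachronic acid wells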
hgDAF-12 ag: H. glycines DAF-12 receptor agonists, primary screen, cell-based, luminescence, HEK293, GAL4 fusion, UAS-luciferase. Nuclear hormone receptor DAF-12 (Heterodera glycines), GAL4 fusion. actives 1.8% (n = 370,000). HEK293 GAL4-hgDAF12 UAS-luciferase reporter, agonist luminescence; normalized to butyrate control. activation, % at 6.8 µM;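 active = activation above a cutoff set at the mean of all screened compounds plus 3 SD, cut at about 10% in these data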;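 also: 0% = DMSO wells and 100% = sodium butyrate wells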
SMARCA2 activ: SMARCA2 (BRM) function activators, primary screen, cell-based, luminescence, high throughput. AID 652017, 2013. MG213 cells, MMTV-luciferase reporter, dexamethasone, overnight. activation, % at 9.1 µM. actives 1% (n = 370,000); in the data active = activation above about 7.8%;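 also: 0% = vehicle wells and 100% = reference activator wells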
hcDAF-12 act: H. contortus DAF-12 nuclear receptor activators, primary screen, cell-based, luminescence, HEK293, lit1-tk-luc reporter; HEK293 hcDAF-12 lit1-tk-luc reporter; 0% DMSO, 100% Δ7-dafachronic acid; activation, % at 6.8 µM; actives 1.4% (n = 370,000); AID 652067, 2013;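 active = activation above the mean of all tested compounds plus 3 SD, cut at about 5.5% in these data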;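 also: 100% = response to 3 µM Δ7-dafachronic acid high control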
Numbers without * were called inactive; x = no result given.

SMILES	DAX1 inh	ssDAF12 agonist	hgDAF-12 ag	SMARCA2 activ	hcDAF-12 act
O=C1OCCN1C(=O)[C@H]1[C@H](c2ccc(Cl)cc2)C(c2ccc(F)cc2)=NN1c1ccccc1	3.8*	-1.2	2.6	-4.5	0.9
O=[N+]([O-])c1cc(N=Nc2ccc3ccccc3c2)ccc1O	-0.4	1.3*	3.7	-1.4	3.6
CCCCCN1CCCCC(NC(=O)C2CCCCC2)C1=O (stereo not drawn)	-1.6	-1.5	1.6	-1.2	-1.3
C=CCN=C1NC(c2ccc(Cl)cc2)C(C(=O)OC)=C(C)N1Cc1ccccc1C(F)(F)F (stereo not drawn)	0.5	-0.8	-1.2	0.6	-0.7
COc1ccc(CNC(=O)C[C@H]2C[C@H](C(=O)N3CCOCC3)[C@@]3(CCC4CCCC4)c4[nH]c5cc(-c6ccco6)ccc5c4CCN3C2=O)cc1OC	-0.2	-1.4	-2.8	-4.8	-2.6
Cc1ccc2nc(C)c(C(=O)N/N=C/c3cccs3)n2c1	-1.6	-1.5	12.0*	1.2	1.2
COc1ccc(Cn2cc(CN3CC(N4CCSCC4)CS3(=O)=O)nn2)cc1 (stereo not drawn)	-2.6	-1.2	-0.5	-1.1	-0.4
CCCCc1c(C)c2ccc(OCC(C)=O)cc2oc1=O	1.8	0.5	11.4*	4.5	4.3
CCCC(=O)N1CCC[C@]2(CC[C@@H](CCC#N)O2)C1	0.3	-1.4	-1.3	-0.9	0.7
Cc1ccc(C(=O)Cn2nnc3ccccc32)cc1	2.0	-0.3	11.3*	3.0	3.5
Cc1ccc(Cl)cc1N1CCN(C(=O)Cc2c(C(=O)O)[nH]c3ccccc23)CC1	0.1	1.2*	-2.4	-1.6	5.2
Cc1ccc(NC(=O)CC(=O)Nc2ccc(C)cc2C)c(C)c1	-0.2	-1.6	0.4	-1.0	-0.2
CCOC(=O)N/N=C/c1ccc(F)cc1F	0.0	1.0*	4.4	0.9	0.8
COCc1cc(C)nc2sc(C(=O)Nc3cccc(OC)c3)c(N)c12	1.1	0.2	10.4*	6.3	5.5
O=C(NCCO)c1ccc2c3n(nc2c1)-c1ccc(Cl)cc1CO3	1.6	-0.1	8.6	4.1	4.2
COC(=O)N1CCCC1c1cccc2[nH]cc(C)c12 (stereo not drawn)	1.1	-1.2	0.7	-5.2	-0.7
CSc1ccccc1C(=O)N1CCc2ccc(NC(=O)c3ccccn3)cc2C1	2.7	-0.7	10.7*	-3.4	2.9
Cc1noc(C)c1C(=O)Nc1ccc2ccccc2c1	-1.1	-1.3	-1.6	-3.6	-1.9
O=C(NCCC(=O)N1CCc2ccccc21)c1ccco1	0.6	-0.8	5.8	2.9	5.8*
C=CCN1[C@H](C)COc2cccc(N3CCSCC3)c2S1(=O)=O	-0.8	-0.4	1.7	-1.6	-0.8
c1ccc(-c2cnc(-c3ccccn3)nn2)cc1	3.5	0.8	11.4*	6.8	4.4
CCOc1cc(OCC)cc(C(=O)N2CCC[C@@H]2C(=O)N2CCC[C@@H]2C(=O)NCc2ccccc2Cl)c1	-0.7	1.0*	3.5	-1.7	2.0
CCn1c(SCC(=O)Nc2ccccc2-c2ccccc2)nnc1-c1ccc(C)cc1	0.0	-1.3	-0.1	-4.7	-2.1
O=C1C[C@@H](c2ccccc2)N=C2N(CC3CC3)C/C(=C/c3ccccc3)N12	-0.8	-2.2	0.3	-3.1	-4.0
COc1ccc(Nc2nc(N)nc(CSC(=S)N3CCN(C)CC3)n2)cc1	-0.6	5.4*	3.5	0.2	-0.3
SMILES	DAX1 inh	ssDAF12 agonist	hgDAF-12 ag	SMARCA2 activ	hcDAF-12 act
COc1ccc(CCn2c(-c3ccccc3)nc3c(c(=O)c4ccccc4n3C)c2=O)cc1	0.3	-0.7	-1.9	-2.2	5.8*
O=C(NC1CCOc2ccccc21)c1ccccn1 (stereo not drawn)	0.0	0.3	1.6	2.8	5.8*
Nc1ccc2nc(-c3cccnc3)[nH]c2c1	0.1	0.0	-1.1	6.0	-0.9
O=C(CSc1nnc(-c2ccccc2O)o1)N1CCCCC1	0.3	-0.5	3.0	7.7	0.7
Cc1ccc(NC(=O)c2cc3ccccc3o2)cc1S(=O)(=O)N(C)C	1.4	0.0	10.9*	3.5	3.0
CCC[C@@H](/C=C/C(=O)OC(C)(C)C)Sc1ccc(OC)cc1	1.1	-0.9	4.3	0.0	-0.8
CC(C)(C)c1ccc(-c2nnc(SCC(=O)Nc3ccc4c(c3)OCCO4)n2-c2ccc(Cl)cc2)cc1	0.4	-1.5	-2.4	-2.7	-1.0
